In PubChem BioAssay:
Calls of active or inactive are those of the source.

Key:
[1] = system: PRMT1 (protein arginine N-methyltransferase 1); test: PRMT1 binders on small-molecule microarrays, primary screen, biochemical, small-molecule microarray, 635 nm fluorescence (AID 1088); settings: small-molecule microarray binding, higher = more signal;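 note: binding of Prmt1 protein to compounds spotted on small-molecule microarray slides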
[2] = yeast growth modulation, basal conditions, primary screen, YJM789 clinical isolate, OD600, 24 h (AID 1089);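 note: growth of clinical yeast isolate S. cerevisiae YJM 789 seeded 1000 cells per well; test concentration not given here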; settings: S. cerevisiae YJM789 growth, higher = more signal, called active from +8 up or from −8 down
[3] = fission yeast growth modulation, primary screen, strain 972, OD600, 24 h, no modulator (AID 1090);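 note: basal condition with compound alone and no growth modifier present; test concentration not given here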; settings: S. pombe 972 growth, higher = more signal, called active from +8 up or from −8 down
[4] = S. cerevisiae growth modulation with rapamycin, primary screen, strain BY4716, OD600, 96 h (AID 1091); settings: higher = more signal, called active from +8 up or from −8 down; note: test concentration not given here
[5] = target: Torsin-1A-interacting protein 2 (Homo sapiens) (UniProt Q8NFQ8); test: LULL1 binders on small-molecule microarray, primary screen, cell lysate, human LULL1 lysate, 635/667 nm fluorescence (AID 1092); settings: hLULL1 lysate binding, 635 nm fluorescence, higher = more signal;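 note: probe is lysate of COS7 cells overexpressing human LULL1; score merges per-feature 667 nm fluorescence with signal-to-noise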
[6] = E. coli growth modulation, two-sided OD650, primary screen, E. coli filamentation project, strain DRC41, 24 h (AID 1093); settings: OD650, 24 h, higher = more signal, called active from +8 up or from −8 down;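 note: MC1000 strain lacking acrAB efflux and sulA so SOS filamentation is blocked; test concentration not given here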
[7] = small-molecule microarray binders of probe aLefty2, primary screen, biochemical, biotinylated probe, 635/667 nm fluorescence (AID 1094); settings: higher = more signal;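 note: score merges spot fluorescence near 667 nm with spot signal-to-noise ratio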
[8] = system: Noggin (protein binding on small-molecule microarray); test: Noggin binders on small-molecule microarray, primary screen, biochemical, 635/667 nm fluorescence (AID 1095); settings: 635 nm fluorescence, higher = more signal;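 note: score merges 667 nm feature fluorescence with signal to noise over triplicate slides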
[9] = target: Neurogenic locus notch homolog protein 3 (Homo sapiens) (UniProt Q9UM47); test: NOTCH3 binders on small-molecule microarray, primary screen, biochemical, 635/667 nm fluorescence (AID 1096); settings: NOTCH3 binding, 635 nm fluorescence, higher = more signal
[10] = small-molecule microarray binders of probe aEGFR, primary screen, biochemical, biotinylated probe, 635/667 nm fluorescence (AID 1097); settings: higher = more signal;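 note: probe is a biotinylated anti-EGFR antibody binding compounds printed on slides; score combines fluorescence near 667 nm and signal to noise of each spot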
[11] = system: Plasmodium falciparum Sir2 (PF13_0152, Sir2A); test: pfSir2 binders on small-molecule microarrays, primary screen, biochemical, small-molecule microarray, 635 nm fluorescence (AID 1098); settings: small-molecule microarray binding, fluorescence 635 nm; higher = more signal;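 note: score merges spot fluorescence intensity with its signal-to-noise ratio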
[12] = small-molecule microarray binders of probe aDKK1, primary screen, biochemical, biotinylated probe, 635/667 nm fluorescence (AID 1099); settings: higher = more signal;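 note: score merges 667nm spot fluorescence with signal to noise across triplicate slides; reference of the scale not given here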
[13] = small-molecule microarray binders of probe aCHRDL2, primary screen, biochemical, biotinylated probe, 635/667 nm fluorescence (AID 1100); settings: higher = more signal
[14] = splicing luciferase reporter signal modulators, primary screen, spliceosome inhibition project, cell-based, HEK293, splice +/- reporter (AID 1101); settings: luminescence, 24 h, higher = more signal, called active from +8 up or from −8 down;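 note: HEK293 cells carrying a splicing-competent luciferase reporter gene; test concentration not given here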
[15] = target: Fibroblast growth factor 10 (Homo sapiens) (UniProt O15520); test: FGF10 binders on small-molecule microarrays, primary screen, biochemical, small-molecule microarray, 635 nm fluorescence (AID 1102); settings: FGF10 binding, fluorescence 635 nm, higher = more signal
[16] = system: glycogen synthase kinase-3 (GSK3A per assay name; protocol says GSK3B); test: GSK3 binders on small-molecule microarrays, primary screen, biochemical, small-molecule microarray, 635 nm fluorescence, GSK3A (AID 1103); settings: small-molecule microarray binding, fluorescence 635 nm; higher = more signal; note: the record names both GSK3A and GSK3B
[17] = target: Epidermal growth factor receptor (Homo sapiens) (UniProt P00533); test: EGFR binders on small-molecule microarrays, primary screen, biochemical, small-molecule microarray, 635 nm fluorescence (AID 1104); settings: EGFR binding, higher = more signal;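 note: score merges 667 nm emission intensity with spot signal to noise over triplicate slides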
[18] = target: Follistatin-related protein 3 (Homo sapiens) (UniProt O95633); test: FSTL3 binders on small-molecule microarrays, primary screen, biochemical, small-molecule microarray, 635 nm fluorescence (AID 1105); settings: FSTL3 binding, higher = more signal;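 note: score merges emission near 667 nm and signal to noise per printed spot across three slides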
[19] = target: Dickkopf-related protein 1 (Homo sapiens) (UniProt O94907); test: DKK1 binders on small-molecule microarrays, primary screen, biochemical, small-molecule microarray, 635 nm fluorescence scan (AID 1106); settings: DKK1 binding, higher = more signal;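 note: score merges emission near 667 nm with signal to noise over three replicate slides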
[20] = system: Inhibin beta A chain (activin A); test: INHBA (activin A) binders on microarrays, primary screen, biochemical, small-molecule microarray, 635 nm fluorescence scan (AID 1107); settings: small-molecule microarray binding, higher = more signal;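 note: mouse activin A protein probed at 4.33 µg/mL on printed slides; score merges bound-protein fluorescence near 667 nm with spot signal-to-noise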

Chain of Fibroblast growth factor 10 (Homo sapiens) (O15520 whole entry, looked up): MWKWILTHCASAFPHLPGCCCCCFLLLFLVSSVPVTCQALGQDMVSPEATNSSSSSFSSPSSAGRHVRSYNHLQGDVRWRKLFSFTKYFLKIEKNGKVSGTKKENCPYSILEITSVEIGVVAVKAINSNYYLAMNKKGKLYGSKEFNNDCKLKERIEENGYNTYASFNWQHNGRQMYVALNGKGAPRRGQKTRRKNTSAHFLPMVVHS
Chain of Torsin-1A-interacting protein 2 (Homo sapiens) (Q8NFQ8 whole entry, looked up): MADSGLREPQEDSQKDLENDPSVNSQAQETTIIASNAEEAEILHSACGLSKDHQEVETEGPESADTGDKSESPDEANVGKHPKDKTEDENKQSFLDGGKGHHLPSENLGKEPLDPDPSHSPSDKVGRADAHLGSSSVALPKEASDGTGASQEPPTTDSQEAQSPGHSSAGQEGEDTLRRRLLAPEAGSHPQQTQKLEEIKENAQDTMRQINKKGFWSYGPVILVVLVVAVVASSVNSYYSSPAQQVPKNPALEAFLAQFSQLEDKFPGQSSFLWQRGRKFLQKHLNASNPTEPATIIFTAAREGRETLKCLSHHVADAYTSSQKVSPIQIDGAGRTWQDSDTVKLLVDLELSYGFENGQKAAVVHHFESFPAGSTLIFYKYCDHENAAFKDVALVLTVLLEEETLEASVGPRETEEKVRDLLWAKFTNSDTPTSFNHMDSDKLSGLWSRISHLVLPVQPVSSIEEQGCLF
Chain of Follistatin-related protein 3 (Homo sapiens) (O95633 whole entry, looked up): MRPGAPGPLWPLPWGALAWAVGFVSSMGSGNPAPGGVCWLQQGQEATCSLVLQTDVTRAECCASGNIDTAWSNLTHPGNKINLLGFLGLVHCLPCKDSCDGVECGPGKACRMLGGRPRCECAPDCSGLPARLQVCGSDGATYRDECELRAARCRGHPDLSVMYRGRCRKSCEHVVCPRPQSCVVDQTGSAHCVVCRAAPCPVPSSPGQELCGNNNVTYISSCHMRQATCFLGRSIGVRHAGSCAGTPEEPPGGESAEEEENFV
Chain of Epidermal growth factor receptor (Homo sapiens) (P00533 whole entry, looked up): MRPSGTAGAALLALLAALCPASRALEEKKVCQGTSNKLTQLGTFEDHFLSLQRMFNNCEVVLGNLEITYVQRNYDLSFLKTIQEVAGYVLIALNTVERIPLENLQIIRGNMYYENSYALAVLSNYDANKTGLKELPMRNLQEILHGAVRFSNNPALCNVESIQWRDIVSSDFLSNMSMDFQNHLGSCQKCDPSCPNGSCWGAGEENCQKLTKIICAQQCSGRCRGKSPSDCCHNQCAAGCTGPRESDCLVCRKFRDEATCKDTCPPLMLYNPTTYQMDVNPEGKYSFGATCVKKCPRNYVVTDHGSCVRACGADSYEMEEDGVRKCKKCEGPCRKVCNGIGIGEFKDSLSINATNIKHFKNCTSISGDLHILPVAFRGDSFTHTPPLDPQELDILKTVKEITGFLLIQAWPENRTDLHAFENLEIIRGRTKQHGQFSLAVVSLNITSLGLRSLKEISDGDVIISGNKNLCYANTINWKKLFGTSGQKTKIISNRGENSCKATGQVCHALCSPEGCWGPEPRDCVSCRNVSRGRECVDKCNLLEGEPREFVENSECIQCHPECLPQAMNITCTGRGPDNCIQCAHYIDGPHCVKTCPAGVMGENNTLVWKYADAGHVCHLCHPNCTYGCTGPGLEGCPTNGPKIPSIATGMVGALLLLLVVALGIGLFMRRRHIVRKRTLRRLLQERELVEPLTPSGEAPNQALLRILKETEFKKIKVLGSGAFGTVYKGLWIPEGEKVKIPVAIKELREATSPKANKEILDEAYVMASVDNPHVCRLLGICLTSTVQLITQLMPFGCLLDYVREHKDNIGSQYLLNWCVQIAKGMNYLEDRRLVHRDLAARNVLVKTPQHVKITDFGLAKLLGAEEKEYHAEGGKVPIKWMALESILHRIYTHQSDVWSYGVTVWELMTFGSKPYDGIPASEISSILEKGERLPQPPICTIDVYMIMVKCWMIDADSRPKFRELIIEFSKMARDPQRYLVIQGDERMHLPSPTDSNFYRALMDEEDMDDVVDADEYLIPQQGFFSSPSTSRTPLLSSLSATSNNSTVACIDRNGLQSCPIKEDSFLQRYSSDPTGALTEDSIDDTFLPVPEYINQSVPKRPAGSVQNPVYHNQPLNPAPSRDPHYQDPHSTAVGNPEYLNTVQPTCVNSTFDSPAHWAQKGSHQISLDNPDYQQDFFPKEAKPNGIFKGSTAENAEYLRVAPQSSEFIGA
Chain of Dickkopf-related protein 1 (Homo sapiens) (O94907 whole entry, looked up): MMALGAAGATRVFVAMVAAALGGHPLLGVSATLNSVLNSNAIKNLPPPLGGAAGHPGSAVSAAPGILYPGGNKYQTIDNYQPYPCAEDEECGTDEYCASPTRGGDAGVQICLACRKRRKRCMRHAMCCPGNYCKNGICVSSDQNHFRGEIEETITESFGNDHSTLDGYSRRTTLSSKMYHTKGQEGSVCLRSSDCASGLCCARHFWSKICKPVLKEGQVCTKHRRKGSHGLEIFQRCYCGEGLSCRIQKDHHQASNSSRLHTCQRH
Chain of Neurogenic locus notch homolog protein 3 (Homo sapiens) (Q9UM47 whole entry, looked up): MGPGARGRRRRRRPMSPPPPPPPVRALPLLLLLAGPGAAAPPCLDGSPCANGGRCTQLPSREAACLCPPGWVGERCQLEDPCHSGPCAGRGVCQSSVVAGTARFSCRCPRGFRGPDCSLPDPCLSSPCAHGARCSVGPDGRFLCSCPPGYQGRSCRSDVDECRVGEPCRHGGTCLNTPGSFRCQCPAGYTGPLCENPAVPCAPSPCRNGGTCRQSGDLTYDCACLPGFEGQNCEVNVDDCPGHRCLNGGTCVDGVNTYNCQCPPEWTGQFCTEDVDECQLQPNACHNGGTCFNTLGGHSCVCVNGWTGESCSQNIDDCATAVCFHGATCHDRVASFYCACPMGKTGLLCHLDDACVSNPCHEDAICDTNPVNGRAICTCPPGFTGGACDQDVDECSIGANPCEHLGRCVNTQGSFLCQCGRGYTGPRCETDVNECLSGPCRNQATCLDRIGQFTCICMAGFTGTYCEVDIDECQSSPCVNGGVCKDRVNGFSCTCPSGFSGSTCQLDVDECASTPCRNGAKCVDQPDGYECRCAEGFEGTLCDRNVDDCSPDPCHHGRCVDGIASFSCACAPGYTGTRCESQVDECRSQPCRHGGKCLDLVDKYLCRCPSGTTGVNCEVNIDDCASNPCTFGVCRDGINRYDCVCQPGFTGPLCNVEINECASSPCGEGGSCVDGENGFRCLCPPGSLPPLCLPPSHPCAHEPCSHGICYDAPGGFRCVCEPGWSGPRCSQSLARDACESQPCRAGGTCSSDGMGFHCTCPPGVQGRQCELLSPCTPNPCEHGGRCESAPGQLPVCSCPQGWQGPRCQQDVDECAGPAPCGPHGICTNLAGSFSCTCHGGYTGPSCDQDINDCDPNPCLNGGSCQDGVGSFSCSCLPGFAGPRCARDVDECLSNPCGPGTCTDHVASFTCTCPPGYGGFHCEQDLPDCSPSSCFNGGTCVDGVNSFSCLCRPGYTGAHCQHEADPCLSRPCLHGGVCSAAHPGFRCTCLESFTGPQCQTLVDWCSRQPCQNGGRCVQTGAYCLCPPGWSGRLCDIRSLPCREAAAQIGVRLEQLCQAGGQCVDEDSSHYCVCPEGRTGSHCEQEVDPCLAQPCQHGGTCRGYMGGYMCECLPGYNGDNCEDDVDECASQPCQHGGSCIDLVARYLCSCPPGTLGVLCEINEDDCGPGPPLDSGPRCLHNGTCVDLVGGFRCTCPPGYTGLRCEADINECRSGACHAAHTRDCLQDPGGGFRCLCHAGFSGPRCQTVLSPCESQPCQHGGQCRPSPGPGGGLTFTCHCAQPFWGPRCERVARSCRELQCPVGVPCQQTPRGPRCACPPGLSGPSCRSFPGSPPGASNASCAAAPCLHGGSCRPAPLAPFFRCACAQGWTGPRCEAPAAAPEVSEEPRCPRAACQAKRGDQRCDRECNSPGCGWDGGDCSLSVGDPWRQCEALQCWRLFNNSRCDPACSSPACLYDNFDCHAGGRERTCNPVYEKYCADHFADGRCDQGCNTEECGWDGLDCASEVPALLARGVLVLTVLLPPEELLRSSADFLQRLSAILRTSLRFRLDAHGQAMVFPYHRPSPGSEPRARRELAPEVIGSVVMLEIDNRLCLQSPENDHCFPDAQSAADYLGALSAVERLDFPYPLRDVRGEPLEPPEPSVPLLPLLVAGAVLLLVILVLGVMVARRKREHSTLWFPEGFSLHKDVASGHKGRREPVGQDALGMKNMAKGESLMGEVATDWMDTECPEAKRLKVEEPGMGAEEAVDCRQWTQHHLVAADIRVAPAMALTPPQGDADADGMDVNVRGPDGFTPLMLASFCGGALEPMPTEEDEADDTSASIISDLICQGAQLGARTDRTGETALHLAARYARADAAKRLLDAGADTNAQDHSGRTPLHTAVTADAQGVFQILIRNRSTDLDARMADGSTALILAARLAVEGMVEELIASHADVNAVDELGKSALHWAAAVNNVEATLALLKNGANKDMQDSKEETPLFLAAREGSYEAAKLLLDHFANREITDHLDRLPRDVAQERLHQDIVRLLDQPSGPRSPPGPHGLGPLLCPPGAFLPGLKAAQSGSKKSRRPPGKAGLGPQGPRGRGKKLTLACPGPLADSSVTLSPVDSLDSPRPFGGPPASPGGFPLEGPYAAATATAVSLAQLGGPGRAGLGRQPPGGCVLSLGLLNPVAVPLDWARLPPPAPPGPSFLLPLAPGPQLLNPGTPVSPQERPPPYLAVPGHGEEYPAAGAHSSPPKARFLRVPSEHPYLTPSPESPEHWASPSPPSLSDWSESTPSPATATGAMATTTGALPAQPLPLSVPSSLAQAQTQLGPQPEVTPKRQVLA

| Compound | composite z-score [1] | z-score [2] | z-score [3] | z-score [4] | composite z-score [5] | z-score [6] | composite z-score [7] | composite z-score [8] | composite z-score [9] | composite z-score [10] | composite z-score [11] | composite z-score [12] | composite z-score [13] | z-score [14] | composite z-score [15] | composite z-score [16] | composite z-score [17] | composite z-score [18] | composite z-score [19] | composite z-score [20] |
| --- | --- | --- | --- | --- | --- | --- | --- | --- | --- | --- | --- | --- | --- | --- | --- | --- | --- | --- | --- | --- |
| C=CC[C@H](OC(=O)Nc1ccc(SC)cc1)c1ccc(OCCO)cc1 | -0.693 | -0.739 (inactive) | -2.94 (inactive) | -0.598 (inactive) | 0.639 | 0.951 (inactive) | -0.15 | 0.732 | 0.201 | -0.19 | 0.392 | -0.164 | 0.799 | -1.69 (inactive) | -0.163 | -0.989 | -0.634 | -0.0191 | -0.472 | 0.138 |
| CC(C)CNC(=O)[C@@]1(c2ccc([N+](=O)[O-])cc2)CC(=O)N(C2CCCCC2)[C@@H]1c1ccc(CO)cc1 | 0.566 | -0.563 (inactive) | -0.514 (inactive) | -0.548 (inactive) | 2.54 | 0.861 (inactive) | 0.136 | -0.318 | -0.0858 | -0.0989 | 0.388 | 0.368 | 0.453 | -0.472 (inactive) | 0.735 | 0.484 | 0.103 | 0.0017 | -0.362 | 0.517 |
| C=CCNC(=O)[C@@H]1[C@H]2C(=O)O[C@H](c3ccccc3)[C@H](c3ccccc3)N2[C@H](c2ccc(OCCO)cc2)[C@@]12C(=O)N(C(=O)OCCOC)c1ccc(C#CCCO)cc12 | 1.55 | -0.0915 (inactive) | 0.269 (inactive) | 4.08 (inactive) | 1.85 | 2.17 (inactive) | -0.0861 | 0.916 | 1.1 | -0.0088 | 1.12 | -0.0139 | 0.171 | -1.53 (inactive) | 0.637 | 1.28 | 0.635 | 1.24 | 0.646 | 0.63 |
| C=C(/C(=C/C[C@@H](OC(C)=O)c1ccc(CO)o1)c1cc(C(=O)OC)ccc1OC)C(C)C | 0.864 | 1.06 (inactive) | -0.245 (inactive) | -0.0251 (inactive) | 1.86 | -0.0453 (inactive) | -0.0142 | 0.328 | 0.213 | 0.358 | 0.12 | -0.22 | -0.256 | 0.227 (inactive) | 1.02 | 0.469 | -0.132 | 0.347 | 0.251 | 0.995 |
| O=c1cccc(-c2ccc(F)cc2)o1 | 0.777 | -1.28 (inactive) | -0.0295 (inactive) | -0.313 (inactive) | -0.326 | -0.428 (inactive) | -0.0591 | 0.245 | 0.784 | 0.132 | 0.347 | 0.328 | -0.3 | 0.362 (inactive) | 0.948 | 0.716 | 0.444 | 0.74 | 0.399 | 0.457 |
